Experimental data as given in PubChem BioAssay (Tox21).
Results filed as inconclusive are left out. Active and inactive are the calls of the source. Unless noted, the call rests on the fitted dose curve; in most records, active means well fitted curve in the direction sought with a large enough effect in the repeat runs; inconclusive means weak or mixed curves; inactive means no such curve, though single readings can be large; an effect the other way counts as inactive or inconclusive.

Key:
[1] = qHTS assay to identify small molecule antagonists of the estrogen related receptor (ERR) signaling pathway from Tox21 library - cell viability counter screen (AID 1224834); further: nearly all actives have a fitted effect of over 30% in size; further: potency means the concentration at half of the fitted maximal effect
In short: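 Cytotoxicity of test substances is gauged in the same ERR cells used for the antagonist screen, after 17.5 h of compound treatment at 37 C, by CellTiter-Fluor fluorescence measured after 30 min.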

[2] = target: Luciferin 4-monooxygenase (Photinus pyralis) (UniProt P08659); test: qHTS assay to identify small molecule inhibitors of firefly luciferase (AID 1224835); further: nearly all actives have a fitted effect of over 25% in size; further: potency means the concentration at half of the fitted maximal effect
In short: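 Biochemical qHTS: compounds run as interplate titrations against purified firefly enzyme, with D-luciferin and ATP each at its KM concentration. Light output recorded by CCD imaging.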

[3] = qHTS assay to identify small molecule agonists of the constitutive androstane receptor (CAR) signaling pathway - cell viability counter screen (AID 1224836); further: nearly all actives have a fitted effect of over 45% in size; further: potency means the concentration at half of the fitted maximal effect
In short: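 Cell viability multiplexed with the CAR agonist screen: CellTiter-Fluor fluorescence after 23 hr at 37 C. HepG2-CYP2B6-hCAR cells got compounds at 15 concentrations with PK11195 at 0.75 uM final.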

[4] = qHTS assay to identify small molecule antagonists of the constitutive androstane receptor (CAR) signaling pathway - cell viability counter screen (AID 1224837); further: nearly all actives have a fitted effect of over 45% in size; further: potency means the concentration at half of the fitted maximal effect
In short: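 Multiplexed cytotoxicity read-out for the CAR antagonist screen: double-stable HepG2-CYP2B6-hCAR cells co-treated with 50 nM CITCO (final) and compound over 15 concentrations, incubated 23 hr, then assessed by CellTiter-Fluor fluorescence.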

[5] = target: Nuclear receptor subfamily 1 group I member 3 (Homo sapiens) (UniProt Q14994); test: qHTS assay to identify small molecule antagonists of the constitutive androstane receptor (CAR) signaling pathway (AID 1224838); further: nearly all actives have a fitted effect of over 40% in size; further: potency means the concentration at half of the fitted maximal effect
In short: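 Compounds were titrated across 15 concentrations onto HepG2 cells double-stably expressing hCAR and a CYP2B6-2.2kb reporter, together with 50 nM CITCO (final). After 24 h at 37 C, luciferase activity was measured by luminescence.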

[6] = target: Nuclear receptor subfamily 1 group I member 3 (Homo sapiens) (UniProt Q14994); test: qHTS assay to identify small molecule agonists of the constitutive androstane receptor (CAR) signaling pathway (AID 1224839); further: nearly all actives have a fitted effect of over 15% in size; further: potency means the concentration at half of the fitted maximal effect;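 on activation: HepG2 cells stably carrying human CAR and a CYP2B6 luciferase reporter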
In short: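 Luminescent ONE-Glo read-out after 24 hr, 37 C exposure of double-stable HepG2-CYP2B6-hCAR reporter cells to a 15-point compound series, in the presence of 0.75 uM PK11195 (final).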

[7] = qHTS assay to identify small molecule antagonists of the estrogen related receptor signaling pathway with the pleiotropic PPARgamma coactivator (PGC) from Tox21 10K library - cell viability counter screen (AID 1224840; active means well fitted cell-killing curve with a large enough effect in the repeat runs, not every such curve was filed as active; further: nearly all actives have a fitted effect of over 40% in size; further: potency means the concentration at half of the fitted maximal effect)
In short: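 Step one, plate 2,000 PGC/ERR cells per well; step two, incubate 6 h at 37 C/5% CO2; step three, pin-transfer compounds; step four, incubate 17.5 h; step five, add CellTiter-Fluor and read fluorescence after 30 min.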

[8] = qHTS assay to identify small molecule antagonists of the estrogen related receptor signaling pathway with the pleiotropic PPARgamma coactivator (PGC) from Tox21 10K library (AID 1224841; call rule not given here; further: actives are mostly falling curves and most rising ones were filed inactive; nearly all actives have a fitted effect of over 50% in size; further: potency means the concentration at half of the fitted maximal effect)
In short: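 Antagonism in this quantitative HTS is taken from loss of luciferase signal in PGC/ERR cells. Cells (2,000/well) are treated with compounds in DMSO after a 6 h settling period and read by One-Glo luminescence after 18 h.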

[9] = qHTS assay to identify small molecule agonists of the estrogen related receptor signaling pathway with the pleiotropic PPARgamma coactivator (PGC) from Tox21 10K library (AID 1224842); further: nearly all actives have a fitted effect of over 15% in size
In short: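 PGC/ERR reporter cell line, 2,000 cells per well, incubated 6 h at 37 C before 23 nL compound in DMSO was added. After 18 h at 37 C, One-Glo luminescence read following 30 min at room temperature.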

[10] = qHTS assay to identify small molecule agonists of the hypoxia (HIF-1) signaling pathway - cell viability counter screen (AID 1224844; calls by dose curve; further: nearly all actives have a fitted effect of over 50% in size; further: potency means the concentration at half of the fitted maximal effect)
In short: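 Tox21 10K compounds were added to HRE-bla ME-180 cells (0.5% dialyzed FBS) and incubated 17 hrs at 37C; ATP-based CellTiter-Glo luminescence then reported cell viability in the same wells.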

[11] = qHTS assay to identify small molecule antagonists of the estrogen related receptor (ERR) signaling pathway from Tox21 library (AID 1224848); further: nearly all actives have a fitted effect of over 50% in size; further: potency means the concentration at half of the fitted maximal effect
In short: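 Luminescent reporter read-out (ONE-Glo) from NTP's ERR cell line after 18 h treatment at 37 C with DMSO-dissolved Tox21 compounds; cells pre-plated 6 h beforehand at 2,000 per well.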

[12] = qHTS assay to identify small molecule agonists of the estrogen related receptor (ERR) signaling pathway from Tox21 library (AID 1224849; calls by dose curve; further: nearly all actives have a fitted effect of over 15% in size); conditions: ERR reporter cell line, ONE-Glo luciferase, 18 h; at 92.4 µM (top of the series) unless noted
In short: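 Agonist signal is luciferase luminescence from an ERR reporter cell line treated 18 h at 37 C with DMSO-dissolved compounds, read 30 min after ONE-Glo addition at room temperature.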

[13] = qHTS RealTime-Glo MT Cell Viability Assay in HepG2 cells - 24 hour (AID 1224867); further: nearly all actives have a fitted effect of over 50% in size; further: potency means the concentration at half of the fitted maximal effect
In short: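 HepG2 cells (600/well) were dispensed with RealTime-Glo reagents, incubated 5 h at 37 °C, then treated with compounds in DMSO for up to 40 h. Nonlytic NanoLuc luminescence reflecting viable cells was read at each stated time point.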

[14] = A CellTox Green Cytotoxicity Assay to monitor cytotoxicity in HEK293 cells - 0 hour (AID 1224869); further: nearly all actives have a fitted effect of over 50% in size
In short: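 Cytotoxicity was tracked continuously in HEK293 cells by a DNA-binding dye excluded from viable cells. Compounds were transferred in DMSO 5 h after seeding; fluorescence was recorded at intervals up to 40 h.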

[15] = qHTS RealTime-Glo MT Cell Viability Assay in HepG2 cells - 40 hour (AID 1224870); further: nearly all actives have a fitted effect of over 50% in size; further: potency means the concentration at half of the fitted maximal effect
In short: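 HepG2 cells (600/well) mixed with RealTime-Glo MT reagent, settled 5 h at 37 C/5% CO2 before compound addition. Nonlytic NanoLuc luminescence from viable-cell prosubstrate reduction read repeatedly during 40 h treatment at 37 C.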

[16] = target: Thyrotropin receptor (Homo sapiens) (UniProt P16473); test: qHTS assay to identify small molecule agonists of the thyroid stimulating hormone receptor (TSHR) signaling pathway (AID 1224843; calls by dose curve; further: nearly all actives have a fitted effect of over 45% in size)
In short: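 Steps: seed 800 TSHR-HEK293 cells per well; add test compound and hold 30 min at ambient temperature; dispense cAMP-d2 then anti-cAMP cryptate; incubate 1 h at ambient; measure fluorescence intensity.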

[17] = qHTS assay to identify small molecule agonists of H2AX (AID 1224845; active means well fitted activation curve with a large enough effect in the signal ratio in the repeat runs, not every such curve was filed as active; the % refers to the signal ratio)
In short: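 Wild-type CHO-K1 cells, plated overnight, exposed 3hr at 37C to 15 concentrations (0.76% DMSO final). Lysed, then HTRF anti-pH2AX (S139) cryptate and anti-H2AX-d2 antibodies, 24 hr room temperature; 665/620 nm emission read.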

[18] = qHTS assay to identify small molecule agonists of the hypoxia (HIF-1) signaling pathway (AID 1224846; active means well fitted activation curve with a large enough effect in the signal ratio in the repeat runs, not every such curve was filed as active; the % refers to the signal ratio)
In short: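 Steps: seed ME-180 HRE-bla cells (2,000/well, 0.5% dialyzed FBS); incubate 5 hrs at 37C; pin-transfer compounds or DMSO; incubate 17 hrs; add LiveBLAzer B/G substrate CCF4-AM; measure reporter activation by FRET.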

[19] = qHTS assay to identify small molecule agonists of H2AX - cell viability counter screen (AID 1224847; calls by dose curve; further: nearly all actives have a fitted effect of over 30% in size; further: potency means the concentration at half of the fitted maximal effect)
In short: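 Counter-screen for viability: CellTiter-Glo ATP luminescence read after 3 h compound treatment (15-point titration, 0.76% DMSO final) of CHO-K1 cells at 37C, with 30 min room-temperature reagent incubation.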

[20] = qHTS RealTime-Glo MT Cell Viability Assay in HEK293 cells - 32 hour (AID 1224868)
In short: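 HEK293 cells seeded with NanoLuc/prosubstrate reagent, rested 5 h at 37 C, then dosed and kept at 37 C up to 40 h. Nonlytic real-time luminescence from viable cells read at 0, 8, 16, 24, 32 and 40 h.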
On the % scale 0 is the no-effect control and ±100 the full control effect.

Sequence of Thyrotropin receptor (Homo sapiens) (P16473 whole entry, looked up): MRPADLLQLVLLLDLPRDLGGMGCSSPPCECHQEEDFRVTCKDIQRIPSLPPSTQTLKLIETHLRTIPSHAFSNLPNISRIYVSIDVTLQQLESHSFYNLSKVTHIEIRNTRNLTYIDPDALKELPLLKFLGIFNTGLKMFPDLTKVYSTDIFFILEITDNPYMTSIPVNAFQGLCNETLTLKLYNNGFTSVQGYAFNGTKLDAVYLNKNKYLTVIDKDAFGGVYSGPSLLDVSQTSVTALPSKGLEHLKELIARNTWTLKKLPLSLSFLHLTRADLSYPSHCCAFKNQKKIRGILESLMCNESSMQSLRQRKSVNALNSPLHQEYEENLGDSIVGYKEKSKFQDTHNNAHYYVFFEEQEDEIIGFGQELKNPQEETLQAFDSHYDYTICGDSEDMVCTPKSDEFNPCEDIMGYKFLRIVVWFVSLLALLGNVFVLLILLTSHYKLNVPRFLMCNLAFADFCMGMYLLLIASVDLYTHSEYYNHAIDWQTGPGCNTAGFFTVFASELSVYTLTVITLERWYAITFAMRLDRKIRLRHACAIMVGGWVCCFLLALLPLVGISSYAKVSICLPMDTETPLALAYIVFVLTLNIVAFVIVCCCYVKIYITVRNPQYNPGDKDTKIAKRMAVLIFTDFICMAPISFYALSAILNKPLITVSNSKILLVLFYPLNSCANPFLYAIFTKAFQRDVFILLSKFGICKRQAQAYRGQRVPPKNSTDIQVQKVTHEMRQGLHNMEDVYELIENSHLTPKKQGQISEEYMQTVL
Sequence of Nuclear receptor subfamily 1 group I member 3 (Homo sapiens) (Q14994 whole entry, looked up): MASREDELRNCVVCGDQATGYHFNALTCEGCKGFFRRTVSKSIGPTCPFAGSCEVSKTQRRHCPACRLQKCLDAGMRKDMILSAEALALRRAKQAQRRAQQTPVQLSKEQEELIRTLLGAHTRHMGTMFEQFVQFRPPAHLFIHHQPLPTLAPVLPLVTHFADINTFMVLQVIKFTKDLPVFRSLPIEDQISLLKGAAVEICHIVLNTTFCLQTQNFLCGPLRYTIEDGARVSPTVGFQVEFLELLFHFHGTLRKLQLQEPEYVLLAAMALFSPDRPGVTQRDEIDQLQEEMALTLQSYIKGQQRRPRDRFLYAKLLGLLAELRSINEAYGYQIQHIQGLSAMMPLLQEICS
Sequence of Luciferin 4-monooxygenase (Photinus pyralis) (P08659 whole entry, looked up): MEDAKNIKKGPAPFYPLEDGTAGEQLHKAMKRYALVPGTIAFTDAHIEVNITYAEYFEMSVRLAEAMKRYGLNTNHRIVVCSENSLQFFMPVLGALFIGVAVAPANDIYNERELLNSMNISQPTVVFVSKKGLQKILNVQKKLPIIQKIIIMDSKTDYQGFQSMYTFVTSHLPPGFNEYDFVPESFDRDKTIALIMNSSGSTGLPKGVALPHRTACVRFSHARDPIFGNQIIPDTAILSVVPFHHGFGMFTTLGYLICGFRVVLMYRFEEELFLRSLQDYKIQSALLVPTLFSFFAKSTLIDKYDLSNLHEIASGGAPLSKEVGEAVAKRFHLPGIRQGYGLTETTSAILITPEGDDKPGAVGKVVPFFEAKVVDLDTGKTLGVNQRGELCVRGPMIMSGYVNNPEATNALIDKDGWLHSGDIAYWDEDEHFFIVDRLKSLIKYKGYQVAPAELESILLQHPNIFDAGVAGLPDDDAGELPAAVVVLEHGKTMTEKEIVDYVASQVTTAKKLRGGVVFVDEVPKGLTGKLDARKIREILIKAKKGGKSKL

N#CC(C#N)=NNc1cccc(Cl)c1
inactive: Potency [6] | Potency [9] | activity change, positive = activation [12] -57.7% | Potency [14]
active: Potency [1] 9.69 µM | Potency [2] 35.6 µM | Potency [3] 6.11 µM | Potency [4] 6.86 µM | Potency [5] 2.43 µM | Potency [7] 7.7 µM | Potency [8] 0.969 µM | Potency [10] 3.09 µM | Potency [11] 0.77 µM | Potency [13] 19.5 µM | Potency [15] 19.5 µM

CC(Cc1ccc2c(c1)OCO2)NO (stereo not given)
inactive: Potency [1] | Potency [2] | Potency [3] | Potency [4] | Potency [5] | Potency [6] | Potency [7] | Potency [8] | Potency [9] | Potency [16] | Potency [10] | Potency [17] | Potency [18] | Potency [19] | Potency [11] | activity change, positive = activation [12] -3.14% | Potency [13] | Potency [20] | Potency [14] | Potency [15]

Nc1cc(Cl)ccc1Cl
inactive: Potency [1] | Potency [2] | Potency [3] | Potency [4] | Potency [5] | Potency [6] | Potency [7] | Potency [8] | Potency [9] | Potency [16] | Potency [10] | Potency [17] | Potency [18] | Potency [19] | Potency [11] | activity change, positive = activation [12] -0.0267% | Potency [20] | Potency [14]

CNC(=O)CSP(=O)(OC)OC
inactive: Potency [1] | Potency [2] | Potency [3] | Potency [4] | Potency [5] | Potency [6] | Potency [7] | Potency [16] | Potency [10] | Potency [17] | Potency [18] | Potency [19] | Potency [13] | Potency [20] | Potency [14] | Potency [15]

CN1C2CCC(C)(C)C1CC(OC(=O)C(O)(c1cccs1)c1cccs1)C2 (stereo not given)
inactive: Potency [1] | Potency [2] | Potency [3] | Potency [4] | Potency [5] | Potency [6] | Potency [7] | Potency [16] | Potency [10] | Potency [17] | Potency [18] | Potency [19] | Potency [13] | Potency [20] | Potency [14] | Potency [15]

O=[N+]([O-])c1ccccc1-c1ccccc1
inactive: Potency [1] | Potency [2] | Potency [3] | Potency [4] | Potency [5] | Potency [6] | Potency [7] | Potency [8] | Potency [9] | Potency [16] | Potency [10] | Potency [17] | Potency [18] | Potency [19] | Potency [11] | activity change, positive = activation [12] -1.13% | Potency [13] | Potency [14] | Potency [15]

O=c1c2ccccc2c(=O)c2c1cc(Cl)c1[nH]c3c([nH]c12)c(Cl)cc1c(=O)c2ccccc2c(=O)c13
active: Potency [2] 56.4 µM
inactive: Potency [1] | Potency [3] | Potency [4] | Potency [5] | Potency [6] | Potency [7] | Potency [9] | Potency [10] | Potency [18] | Potency [19] | Potency [11] | activity change, positive = activation [12] -7.42% | Potency [20] | Potency [14] | Potency [15]

O=Cc1ccccc1
inactive: Potency [1] | Potency [2] | Potency [3] | Potency [4] | Potency [5] | Potency [6] | Potency [7] | Potency [8] | Potency [9] | Potency [10] | Potency [17] | Potency [18] | Potency [19] | Potency [11] | activity change, positive = activation [12] 7.55% | Potency [13] | Potency [20] | Potency [14] | Potency [15]

COc1nc(C)nc(NC(=O)NS(=O)(=O)c2ccccc2Cl)n1
inactive: Potency [1] | Potency [2] | Potency [3] | Potency [4] | Potency [5] | Potency [6] | Potency [7] | Potency [8] | Potency [9] | Potency [10] | Potency [17] | Potency [18] | Potency [19] | Potency [11] | activity change, positive = activation [12] 7.61% | Potency [20] | Potency [14] | Potency [15]

Cc1ccccc1OP(=O)(Oc1ccccc1C)Oc1ccccc1C
active: Potency [6] 21.8 µM | Potency [19] 90.1 µM
inactive: Potency [1] | Potency [2] | Potency [3] | Potency [4] | Potency [5] | Potency [7] | Potency [8] | Potency [9] | Potency [10] | Potency [17] | Potency [18] | Potency [11] | activity change, positive = activation [12] -4.53% | Potency [13] | Potency [14] | Potency [15]

CC1CN1 (stereo not given)
inactive: Potency [1] | Potency [2] | Potency [3] | Potency [4] | Potency [5] | Potency [6] | Potency [7] | Potency [16] | Potency [10] | Potency [17] | Potency [18] | Potency [19] | Potency [13] | Potency [20] | Potency [14] | Potency [15]

O=C(Cl)c1ccccc1F
inactive: Potency [1] | Potency [2] | Potency [3] | Potency [4] | Potency [5] | Potency [6] | Potency [7] | Potency [16] | Potency [10] | Potency [17] | Potency [18] | Potency [19] | Potency [13] | Potency [20] | Potency [14] | Potency [15]

Oc1ccc(Cl)c(Cl)c1
active: Potency [19] 49.7 µM
inactive: Potency [1] | Potency [2] | Potency [3] | Potency [4] | Potency [5] | Potency [6] | Potency [7] | Potency [8] | Potency [9] | Potency [10] | Potency [17] | Potency [18] | Potency [11] | activity change, positive = activation [12] -11.7% | Potency [13] | Potency [14] | Potency [15]
